Source: PubChem BioAssay (National Center for Advancing Translational Sciences (NCATS))
Only some compounds are listed: those with a hit (about 1.8% of all), similar ones and a draw of the others.
hERG WT inh: blocks the wildtype human KCNH2 potassium channel | Q12809 | U2OS, BacMam KCNH2, thallium flux FluxOr; active compounds read low | activity change, % at 1.84 µM | 340,000 tested, 0.37% active;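 active = maximum activity change below -70%; inconclusive = maximum activity change between -70% and -50%; inactive = maximum activity change above -50%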; also: % is scaled to controls: 0 for no effect and ±100 for the full control effect
Target sequence (Q12809 whole entry, looked up): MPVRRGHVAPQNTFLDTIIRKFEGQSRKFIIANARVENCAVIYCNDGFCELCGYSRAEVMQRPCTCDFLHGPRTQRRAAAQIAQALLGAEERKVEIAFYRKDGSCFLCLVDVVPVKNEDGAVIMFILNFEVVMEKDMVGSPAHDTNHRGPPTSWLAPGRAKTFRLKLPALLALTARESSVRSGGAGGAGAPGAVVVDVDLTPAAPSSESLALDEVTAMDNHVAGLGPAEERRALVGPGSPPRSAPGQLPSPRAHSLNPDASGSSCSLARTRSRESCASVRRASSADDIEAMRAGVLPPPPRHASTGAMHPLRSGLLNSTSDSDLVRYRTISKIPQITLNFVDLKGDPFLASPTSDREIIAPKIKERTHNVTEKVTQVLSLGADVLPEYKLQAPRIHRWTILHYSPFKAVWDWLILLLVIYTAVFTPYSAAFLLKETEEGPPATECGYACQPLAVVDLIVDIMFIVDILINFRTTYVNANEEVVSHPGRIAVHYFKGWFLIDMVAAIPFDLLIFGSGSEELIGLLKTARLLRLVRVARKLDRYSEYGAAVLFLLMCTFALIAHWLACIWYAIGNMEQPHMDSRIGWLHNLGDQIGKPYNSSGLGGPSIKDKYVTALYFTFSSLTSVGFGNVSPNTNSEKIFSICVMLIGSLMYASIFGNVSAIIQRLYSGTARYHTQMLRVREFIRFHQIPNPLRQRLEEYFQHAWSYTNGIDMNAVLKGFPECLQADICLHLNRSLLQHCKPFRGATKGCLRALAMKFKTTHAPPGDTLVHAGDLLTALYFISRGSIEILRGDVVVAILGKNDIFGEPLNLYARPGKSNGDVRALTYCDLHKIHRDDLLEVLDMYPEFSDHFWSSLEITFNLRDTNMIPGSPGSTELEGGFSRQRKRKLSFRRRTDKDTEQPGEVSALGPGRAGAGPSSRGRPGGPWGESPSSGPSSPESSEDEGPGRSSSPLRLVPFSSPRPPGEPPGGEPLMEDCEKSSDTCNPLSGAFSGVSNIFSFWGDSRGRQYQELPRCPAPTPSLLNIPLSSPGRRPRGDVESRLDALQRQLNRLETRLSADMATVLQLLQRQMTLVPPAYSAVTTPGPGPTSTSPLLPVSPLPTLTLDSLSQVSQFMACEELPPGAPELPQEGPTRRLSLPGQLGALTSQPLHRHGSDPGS
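U2OS cells were transduced with wild-type KCNH2 virus (2.03 x 10^8 / mL) for 4 h at room temperature, then cultured overnight at 37 C. Thallium flux was read with FluxOr dye. Rate constants were normalized to DMSO controls.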
A-T KAP1 phos: potential ataxia-telangiectasia treatments restoring KAP-1 phosphorylation; F2112 A-T fibroblasts, KAP-1 phosphorylation AlphaLISA; neocarzinostatin DNA damage 30 min before lysis; Potency, µM (doses to about 57.5 µM), for the others: at the highest dose activation, actives largely listed as activators; 320,000 tested, 0.19% active; AID 485349; also: potency is read from the fitted curve at half-maximal effect; % of control where 0% means no effect; nearly all actives have a fitted effect of over 45% in size
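hTERT-immortalized A-T patient fibroblasts (F2112), 500 cells/well in OPTI-MEM, 1% FBS, got compounds for 60 min, then NCS for 30 min at 37C. Lysates were then assayed for phospho-KAP-1 by AlphaLISA (anti-pKAP1 donor, anti-KAP1 acceptor beads), 6 hr at 25C.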
ALOX12 inh: inhibitors of human 12S-lipoxygenase ALOX12 | purified 12hLO, xylenol orange hydroperoxide absorbance | Potency, µM (top dose mostly 108 µM), for inactives: at the top dose activity change, negative = inhibition, actives largely listed as inhibitors | 580,000 tested, 1.1% active | P18054 | AID 1671190; also: potency is read from the fitted curve at half-maximal effect; % is scaled to controls: 0 for no effect and ±100 for the full control effect
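Hydroperoxide product was detected by ferrous iron/xylenol orange as the 573 to 405 nm absorbance ratio. Arachidonic acid at 40 uM (final) was turned over for 30 min at room temperature by 150 nM human 12hLO, pH 7.0 Hepes buffer, after 15 min compound preincubation.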
KCNH2 3.1 block: KCNH2 3.1 (human) potassium channel inhibition. U2OS KCNH2 3.1, thallium flux FluxOr; active compounds read low. activity change, % (tested at about 1.8 µM). 340,000 tested, 0.95% active. AID 720553;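 active = maximum activity change below -70%; inconclusive = maximum activity change from -70% to -50%; inactive = maximum activity change above -50%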;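 also: thallium influx rate constant from kinetic fluorescence after stimulation buffer; % is scaled to controls: 0 for no effect and ±100 for the full control effect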
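Thallium flux read-out: FluxOr dye with Red40 quencher in HBSS/HEPES, 45 min at RT. Rate constants from kinetic reads were normalized to positive and negative DMSO controls. Cells: U2OS virally expressing the 3.1 isoform.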
* = called active by the depositor; ? = inconclusive; nt = no result given; ! = a repeat was not active; [ ] = dose if it differs, or a comment. Unless noted, calls follow the shape of the dose curve; as a rule, active = well fitted curve in the direction sought with a large enough effect; inconclusive = small, poorly fitted or top-dose-only effect, or another doubt; inactive = no such curve, though single readings can be large; an effect the other way counts as inactive or inconclusive.

SMILES	hERG WT inh	A-T KAP1 phos	ALOX12 inh	KCNH2 3.1 block
Fc1ccc(CN2CCCCCCC2)c(F)c1	-1.6	4.1%	0.447µM*	-13.4
Cc1ccc(-n2nc3ccc(N)cc3n2)cc1Cl	6.2	?	0.0%	-15.5
O=S(=O)(O)c1cc(Cl)cc(N=Nc2ccc(O)cc2O)c1O	2.2	nt	44.7µM*	10.0
CNC(=O)N1CCC(c2nc(CCOc3ccc(F)cc3)no2)C1 (stereo unspecified)	nt	nt	18.8%	nt
CCc1cc(CC)n(-c2nc3c(c(=O)n(CC(N)=O)c(=O)n3C)n2CC)n1	nt	nt	27.7%	nt
CCOc1ccc(OCC)c(NC(=O)CN2CCN(c3ccc(C)cc3C)CC2)c1	-10.2	5.8%	?	18.8
COc1ccc(/C=C(\NC(=O)c2ccc([N+](=O)[O-])cc2)C(=O)NCCCN2CCOCC2)cc1	-45.8	1.4%	-4.6%	?
O=C(COC(=O)c1ccc(O)cc1O)Nc1ccc(Cl)cn1	3.2	0.2%	?	21.6
Cc1cc(CC(=O)N2CC[C@@H](NC(=O)c3ccccn3)[C@H](O)C2)on1	nt	nt	27.0%	nt
N#Cc1cc2c([nH]c1=S)CCCC2	-3.0	2.1%	14.1µM*	3.8
CC(C)(CN=C1NS(=O)(=O)c2ccccc21)CNC(=O)c1ccccc1	-94.5*	-2.9%	?	-2.9
CCOC(=O)C1=C(C)N=C2SC(C)C(=O)N2C1c1ccccc1 (stereo unspecified)	-8.5	-0.2%	1.4%	-93.9*
Cc1ccc2nc(N3C(=O)C(O)=C(C(=O)c4ccc(C)o4)C3c3cccc(O)c3)sc2c1 (stereo unspecified)	7.1	-5.8%	12.6µM*!	16.4
Cc1ccccc1CN1CCC(N(C)Cc2ccccc2)CC1	nt	nt	0.562µM*	nt
O=C(CN=C1NS(=O)(=O)c2ccccc21)NCCc1ccccn1	nt	nt	17.5%	nt
Cc1sc2ncnc(NCC3(N4CCOCC4)CCCCC3)c2c1C	-18.6	-1.1%	3.1%	-72.3*
C[N+]1(CC(=O)OC2CCCCCCCCCCC2)CCCC1	7.1	-1.6%	44.7µM*	4.1
O=C(N[C@@H]1CCC[C@@H]1C(=O)NCCc1cccs1)c1ccncc1	nt	nt	3.2%	nt
Cc1cc(C)c2oc(C(=O)Nc3nnc(SCc4ccccc4F)s3)cc(=O)c2c1	nt	nt	28.0%	nt
O=C(NC(=S)Nc1ccc2c(c1)OCCO2)c1cccc(Br)c1	-2.0	-5.7%	28.2µM*	-5.7
Cc1ccc(C)c(C(=O)/C=C/Nc2ccc(N(C)C)cc2)c1	nt	nt	29.0%	nt
COc1ccccc1-c1cc(NCc2cnc(C)cn2)ncn1	nt	nt	5.62µM*	nt
Cc1ccc(/C=N/Nc2ccc(S(=O)(=O)Nc3ccccc3C(=O)O)cc2[N+](=O)[O-])o1	nt	nt	14.1µM*	nt
Cc1ccc(NC(=O)C2CCCN(C(=O)c3ccc(Cl)cc3)C2)cc1C (stereo unspecified)	-6.1	-6.4%	?	-121.7*
COc1ccc(Cc2c(-c3ccc(F)cc3)nc3ccc(Br)cn23)c(C)c1	nt	nt	0.0%	nt
SMILES	hERG WT inh	A-T KAP1 phos	ALOX12 inh	KCNH2 3.1 block
COCC1CN(Cc2sccc2C)CC12CCNCC2 (stereo unspecified)	nt	nt	27.8%	nt
N#Cc1ccc(N2C(=O)[C@@H]3C(C(=O)c4cnccn4)=NN[C@@H]3C2=O)cc1	1.7	-14.9%	?	-10.4
Cc1ccccc1N1C(=O)c2ccccc2C1O (stereo unspecified)	8.5	39.8µM*	18.6%	0.7
CCOc1ccc(NC(=O)CN2C(=O)CSC2=O)cc1	-18.4	2.9%	-5.2%	-89.9*
COc1ccc(CN2CCN(Cc3cccn3-c3ncccn3)CC2CCO)c(C)c1C (stereo unspecified)	-35.6	0.4%	2.5%	-73.8*
CCCCNC(=O)N1CC(C(=O)NC(C)c2ccccc2)CC(c2ccc(OC)c(OC)c2)C1 (stereo unspecified)	nt	nt	52.2%	nt
COc1ccccc1CNc1ccnc(-c2ccc(N(C)C)cc2)n1	nt	nt	25.1µM*	nt
CC(NC(=O)COC(=O)/C=C/c1ccc(Cl)cc1)c1ccccc1 (stereo unspecified)	-8.0	3.16µM*	?	-4.0
O=S(=O)(c1ccc(F)c(F)c1)N1CCN(C/C=C/c2ccccc2)CC1	nt	nt	0.1%	nt
CC(C)N(Cc1nnc(-c2ccc(Cl)cc2)o1)C(=O)c1cc2ccccc2o1	-1.1	1.0%	5.6%	-90.8*
COc1ccnc(-c2nnc3ccc(N4CCN(C(=O)c5ccco5)CC4)nn23)c1	nt	nt	-1.1%[176 µM]	nt
CCCCN(C)C(=O)C1CCN(Cc2ccc(OCc3ccccc3)cc2)CC1	29.8	3.4%	?	-74.5*
O=C(Cn1c(NCCCO)nc2ccccc21)c1ccc([N+](=O)[O-])cc1	-13.6	7.4%	-19.7%	-73.1*
Cc1ccc(/C=C/C(=O)N2CCN(S(=O)(=O)c3ccc(C)c(C)c3)CC2)o1	-1.1	-7.1%	17.8µM*	-15.3
CCc1nc2c(OCc3ccccc3C)cccn2c1N(C)C(=O)C1CC1	nt	nt	-0.6%	nt
O=C(c1ccccc1)c1cc(Cl)ccc1N1C(=O)C=CC1=O	-11.1	?	7.94µM*	0.2
COc1ccccc1NCCC(=O)OCC(=O)Nc1ccccc1Cl	-106.4*	-4.4%	-21.0%	-209.5*
O=c1c(O)cccc2cc(O)c(O)c(O)c12	-7.0	7.6%	12.6µM*	6.6
C[C@]1(CO)[C@H]2Cc3sc(NC(=O)c4cccc(F)c4)nc3[C@@H](CC(=O)N3CCOCC3)[C@]2(C)CC[C@H]1O	nt	nt	-24.7%	nt
O=[N+]([O-])c1ccc2c(c1)C(N1CCN(CCO)CC1)Cc1ccc(F)cc1S2 (stereo unspecified)	nt	nt	-18.3%	nt
C/C(=N\NC(=S)Nc1ccccc1C)c1cc2ccccc2o1	-5.0	12.7%	20µM*	0.4
O=C(COC(=O)c1ccccc1Cl)NC(=O)NCc1ccccc1	-139.3*	13.2%	-0.5%	-226.3*
COc1ccc(C)cc1N(CC(=O)NC1CCCC1)C(=O)Cn1nnc(-c2ccc(C)o2)n1	1.5	-6.5%	-6.7%	-101.0*
Cc1c(NC(=O)c2ccc(C(=O)Nc3c(C)n(C)n(-c4ccccc4)c3=O)cc2)c(=O)n(-c2ccccc2)n1C	-32.5	2.9%	3.0%	-11.4
O=[N+]([O-])c1cc(-c2ccc(C(=S)N3CCOCC3)o2)ccc1Cl	-10.7	-1.3%	12.6µM*	-8.2
SMILES	hERG WT inh	A-T KAP1 phos	ALOX12 inh	KCNH2 3.1 block
CSc1ccc(CN(C)CC(=O)Nc2ccc(C)cc2Br)cc1	-147.6*	13.7%	16.0%	-153.5*
COc1cc(C(=O)NC(=S)NNC(=O)[C@H]2C[C@@H]2c2ccccc2)cc(OC)c1OC	-7.5	-10.3%	31.6µM*	-21.0
O=[N+]([O-])c1cc(-c2n[nH]c(-c3ccccc3)n2)cc([N+](=O)[O-])c1	1.4	-0.1%	-7.3%[57.4 µM]	-78.0*
Cc1ccc(OCCNC(=O)c2nn(C)c(=O)c3ccccc23)cc1	nt	nt	-7.9%	nt
O=C(Nc1ccccn1)[C@@H]1C[C@@H](c2ccc(F)cc2)N([S+](=O)([O-])c2ccccc2)C1	nt	nt	3.4%[176 µM]	nt
O=C(NC1CCN(c2cc(C(F)(F)F)ncn2)CC1)c1ccccc1	nt	nt	44.7µM*	nt
c1coc(-c2nc3nccc(-c4ccc5c(c4)OCCCO5)n3n2)c1	nt	nt	-1.1%	nt
O=C(N/N=C/c1c2ccccc2cc2ccccc12)C1CC1	nt	nt	1.5%	nt
COC(=O)c1ccc(C(=O)Nc2ccc3c(c2)C(=O)NC3=O)cc1	11.9	-7.4%	-23.3%	-95.9*
CCN(c1ccccc1)S(=O)(=O)c1ccc(N2CCN(c3ccc(O)cc3)CC2)nc1	1.0	-4.0%	20µM*	-25.7
O=C(c1ccc([N+](=O)[O-])cc1)N(Cc1ccc(Br)cc1)N1C(=O)CCCC1=O	-83.7*	nt	0.0%	?
Cc1cc(SC(C)C(=O)N(C)C)nc2ccccc12 (stereo unspecified)	nt	nt	-31.9%	nt
